Reference: PubChem BioAssay
Unmarked numbers belong to inactive results. Calls of active or inactive are those of the source. Rule as the data show it, unless noted: active = inhibition above about 36%; inactive = the rest.

What was measured:
[1] = test system: transactivating tegument protein VP16 (Human herpesvirus 1); assay: VP16 transactivation reporter inhibitors, counter-screen for SRC2 inhibitor project, cell-based, luminescence, single concentration (AID 652007); conditions: cell-based VP16 transactivation luciferase reporter, at 8.9 µM, stronger effect = higher value
[2] = target: Nuclear receptor coactivator 2 (Homo sapiens) (UniProt Q15596); assay: SRC2 coactivator transcriptional activity inhibitors, confirmation, cell-based, luminescence, HEK293, triplicate (AID 652008;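 active = mean inhibition above 46.5%, the solvent-only control mean plus 3 SD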;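 also: 0% = DMSO-treated cells and 100% = Gossypol at 36 µM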); conditions: HEK293 GAL4-SRC2 luciferase reporter, at 8.9 µM, stronger effect = higher value
Chain of Nuclear receptor coactivator 2 (Homo sapiens) (Q15596 whole entry, looked up, the tested form may be a part): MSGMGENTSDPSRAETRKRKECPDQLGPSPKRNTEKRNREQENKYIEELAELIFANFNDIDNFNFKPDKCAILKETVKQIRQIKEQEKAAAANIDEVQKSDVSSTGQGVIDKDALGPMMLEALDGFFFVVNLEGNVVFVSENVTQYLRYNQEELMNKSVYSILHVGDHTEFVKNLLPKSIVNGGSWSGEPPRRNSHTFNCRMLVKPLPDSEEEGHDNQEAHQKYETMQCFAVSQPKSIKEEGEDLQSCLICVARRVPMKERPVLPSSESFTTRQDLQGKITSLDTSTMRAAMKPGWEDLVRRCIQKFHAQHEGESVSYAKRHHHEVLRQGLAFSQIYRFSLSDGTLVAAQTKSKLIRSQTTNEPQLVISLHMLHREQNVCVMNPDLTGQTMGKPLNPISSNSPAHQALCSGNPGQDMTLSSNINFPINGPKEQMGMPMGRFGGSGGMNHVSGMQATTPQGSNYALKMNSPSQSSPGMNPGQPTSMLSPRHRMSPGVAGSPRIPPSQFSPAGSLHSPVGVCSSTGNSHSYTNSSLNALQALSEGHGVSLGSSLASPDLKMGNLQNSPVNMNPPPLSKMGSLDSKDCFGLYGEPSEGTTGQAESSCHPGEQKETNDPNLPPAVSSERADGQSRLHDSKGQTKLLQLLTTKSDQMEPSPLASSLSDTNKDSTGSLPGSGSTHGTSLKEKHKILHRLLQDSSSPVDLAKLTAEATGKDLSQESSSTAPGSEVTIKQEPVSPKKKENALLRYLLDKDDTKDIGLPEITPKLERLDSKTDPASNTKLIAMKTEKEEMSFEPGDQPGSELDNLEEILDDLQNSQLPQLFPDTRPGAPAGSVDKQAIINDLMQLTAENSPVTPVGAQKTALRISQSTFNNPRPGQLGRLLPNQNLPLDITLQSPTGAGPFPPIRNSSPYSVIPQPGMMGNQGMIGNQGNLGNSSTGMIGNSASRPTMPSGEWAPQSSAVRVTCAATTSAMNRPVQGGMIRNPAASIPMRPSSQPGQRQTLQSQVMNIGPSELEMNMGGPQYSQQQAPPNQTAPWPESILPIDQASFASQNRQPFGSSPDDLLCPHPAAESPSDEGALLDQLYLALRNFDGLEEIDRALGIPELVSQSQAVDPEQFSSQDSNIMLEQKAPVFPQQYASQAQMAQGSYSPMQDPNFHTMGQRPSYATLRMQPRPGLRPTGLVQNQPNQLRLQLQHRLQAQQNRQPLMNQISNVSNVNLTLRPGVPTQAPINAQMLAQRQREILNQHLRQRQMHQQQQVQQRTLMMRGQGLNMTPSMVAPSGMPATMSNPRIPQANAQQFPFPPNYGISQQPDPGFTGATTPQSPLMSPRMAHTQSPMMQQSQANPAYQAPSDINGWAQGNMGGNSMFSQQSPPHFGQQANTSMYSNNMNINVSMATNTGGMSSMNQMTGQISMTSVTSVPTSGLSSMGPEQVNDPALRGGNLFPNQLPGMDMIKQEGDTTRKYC

Structure (SMILES) | inhibition [1] | inhibition [2]
O=S(=O)(c1ccc(Cl)cc1)N1CCCC1c1nc(-c2ccc(Cl)cc2)no1 (stereo not drawn) | -5.4% | -14.7%
COc1ccccc1/C=C/C(=O)c1cc(Br)ccc1OC(=O)c1ccco1 | -1.7% | -2.06%
Cc1cc(Cl)n2c(nc3ccccc32)c1C#N | 4.56% | 28.4%
Nc1ccc(C(=O)n2c3ccccc3c3ccccc32)cc1 | 20.2% | 17.5%
CC1CN(C(=O)CCC(=O)N2CCN(c3cccc(C(F)(F)F)c3)CC2)c2ccccc2O1 (stereo not drawn) | 15.6% | 23.5%
CCOc1ccc(-c2c(C(=O)N/N=C/c3cccc(Br)c3)nnn2-c2nonc2N)cc1 | -5.94% | -23.4%
CC(C)C[C@H]1CN(CCCC[C@H]2CNC(=O)C(=O)N2CCc2ccccc2)C(=O)C(=O)N1CCC1CCCCC1 | 10.7% | -17.3%
N#Cc1ccc(-c2ccc(OCC(=O)Nc3cccnc3)cc2)cc1 | -9.35% | 52.6% (active)
CS(=O)(=O)c1ccc(Cl)c(NC(=O)c2cccc(-n3cnnn3)c2)c1 | -11.3% | -13.4%
Cn1nnnc1Sc1ncnc2scc(-c3ccc(C#N)cc3)c12 | 12.5% | 30.8%
CCC(C)(C(=O)NC1CCCCC1)N(Cc1cccs1)C(=O)CC1NC(=O)NC1=O (stereo not drawn) | -9.62% | -11.8%
Cc1ccc(C)c(NS(=O)(=O)c2cc(C(=O)NCCSC3CCCCC3)ccc2C)c1 | -17.6% | 3.68%
COC(=O)[C@H]1[C@@H](O)[C@@]2(O)c3c(OC)cc(OC)cc3O[C@@]2(c2ccc(OC)cc2)[C@@H]1c1ccc(F)cc1 | 32.4% | 51.4% (active)
CCOc1ccc(NC(=S)C(C#N)=C2N(C)c3ccccc3N2C)cc1 | -4.65% | -15.8%
CC(=O)CC[C@@H]1CC[C@]2(CCCN(S(C)(=O)=O)C2)O1 | -18.6% | -4.54%
Cc1ccc(NC(=O)C2CCN(S(=O)(=O)c3cc([N+](=O)[O-])ccc3Cl)CC2)nc1 | 10.7% | 24.3%
O=C(COC(=O)c1cc(S(=O)(=O)N2CCOCC2)ccc1F)NCc1ccc2c(c1)OCO2 | -10.1% | -5.62%

Structure (SMILES) | inhibition [1] | inhibition [2]
COc1cc(F)ccc1-c1csc(C(O)c2ccc(F)c(F)c2)n1 (stereo not drawn) | -3.93% | 10.6%
CCOc1ccc(C(=O)CCC(=O)Nc2cccc(S(=O)(=O)N3CCCCC3)c2)cc1 | 4.55% | 44.2%
O=C(N/N=C/c1coc2ccc(Cl)cc2c1=O)c1cc(O)cc(O)c1 | 23.4% | 18.5%
COc1cc(NC(=O)CSCC(=O)Nc2cccc(C(F)(F)F)c2)c(Cl)cc1Cl | 5.02% | 5.14%
CCOn1c(=O)c[n+]([O-])c2ccccc21 | 9.21% | -6.65%
CC1CCCc2sc3ncn(N)c(=N)c3c21 (stereo not drawn) | -0.69% | 1.19%
CC1=CC(C)(C)Nc2ccc(OC(=O)c3cccnc3)cc21 | -32.4% | 39.7%
O=C(O)CCC(=O)Nc1cccc(-c2csc(-c3ccccc3)n2)c1 | 47.1% (active) | 34.6%
CCCn1c(CC)nc([N+](=O)[O-])c1Sc1ccc(F)cc1 | -3.5% | 13.2%
Cc1cc(C)n(CCC(=O)N/N=C/c2c(O)ccc3ccccc23)n1 | 5.98% | 17.2%
Cc1cc(C(=O)CN2C(=O)C(=O)N(Cc3ccccc3)C2=O)c(C)n1-c1ccc2c(c1)OCCO2 | -14.1% | -36%
O=C(CCc1nnc(-c2ccc(-c3ccccc3)cc2)o1)NCCc1ccccn1 | 14.7% | 54% (active)
COc1ccc(OCCCCn2c(CO)nc3ccccc32)cc1 | -6.88% | -14.2%
COc1ccc(CCNc2nnc(Sc3nnnn3-c3ccccc3)s2)cc1OC | 5.42% | 20.1%
CC(C)=CCC[C@@]1(C(=O)O)[C@H]2CC=C(CO)[C@@H]1CC/C(C)=C/CC/C(C)=C/C2 | 14.6% | 17.2%
CCN(CC)c1ccc(NC(=O)CCCCC(=O)Nc2ccc(N(CC)CC)cc2)cc1 | 16.2% | 48.3% (active)
O=C(O)CCSc1nc2ccccc2s1 | 40.8% (active) | 58.5% (active)
